These results are taken from ChEMBL document CHEMBL1961873, “Compounds: GSK PKIS; Assays: Nanosyn kinase panel” (2012).

The target of experiment [1] is T1, Serine/threonine-protein kinase D2 (Homo sapiens) (UniProt Q9BZL6).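 Further: mean value of PRKD2 inhibition, from the GSK PKIS screening panel.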
T1 sequence (whole entry): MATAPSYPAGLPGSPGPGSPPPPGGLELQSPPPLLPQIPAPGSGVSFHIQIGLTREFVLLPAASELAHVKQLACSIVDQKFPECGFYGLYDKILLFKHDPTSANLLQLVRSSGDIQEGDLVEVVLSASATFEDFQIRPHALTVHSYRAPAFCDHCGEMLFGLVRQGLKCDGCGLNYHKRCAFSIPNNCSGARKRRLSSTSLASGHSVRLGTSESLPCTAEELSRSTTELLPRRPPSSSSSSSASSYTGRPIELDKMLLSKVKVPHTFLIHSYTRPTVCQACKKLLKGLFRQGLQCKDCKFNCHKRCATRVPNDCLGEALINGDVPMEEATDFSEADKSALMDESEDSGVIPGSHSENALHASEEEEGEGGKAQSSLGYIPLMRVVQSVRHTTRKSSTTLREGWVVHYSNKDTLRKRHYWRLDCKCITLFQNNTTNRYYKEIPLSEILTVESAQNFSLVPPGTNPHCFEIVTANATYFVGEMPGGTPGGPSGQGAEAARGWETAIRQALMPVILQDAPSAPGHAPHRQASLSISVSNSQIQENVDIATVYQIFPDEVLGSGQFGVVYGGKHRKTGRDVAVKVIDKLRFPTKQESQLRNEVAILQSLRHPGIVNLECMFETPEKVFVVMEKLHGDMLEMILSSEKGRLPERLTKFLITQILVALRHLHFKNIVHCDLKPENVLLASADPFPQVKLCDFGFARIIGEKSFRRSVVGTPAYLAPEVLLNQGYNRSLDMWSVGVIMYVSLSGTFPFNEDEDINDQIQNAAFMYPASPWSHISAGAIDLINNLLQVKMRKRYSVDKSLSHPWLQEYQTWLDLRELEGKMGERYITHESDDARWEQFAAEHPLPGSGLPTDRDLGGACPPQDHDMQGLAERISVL
Particulars: at 1 µM.

The target in experiment [2] is T2, Serine/threonine-protein kinase D3 (Homo sapiens) (UniProt O94806).
T2 sequence (whole entry): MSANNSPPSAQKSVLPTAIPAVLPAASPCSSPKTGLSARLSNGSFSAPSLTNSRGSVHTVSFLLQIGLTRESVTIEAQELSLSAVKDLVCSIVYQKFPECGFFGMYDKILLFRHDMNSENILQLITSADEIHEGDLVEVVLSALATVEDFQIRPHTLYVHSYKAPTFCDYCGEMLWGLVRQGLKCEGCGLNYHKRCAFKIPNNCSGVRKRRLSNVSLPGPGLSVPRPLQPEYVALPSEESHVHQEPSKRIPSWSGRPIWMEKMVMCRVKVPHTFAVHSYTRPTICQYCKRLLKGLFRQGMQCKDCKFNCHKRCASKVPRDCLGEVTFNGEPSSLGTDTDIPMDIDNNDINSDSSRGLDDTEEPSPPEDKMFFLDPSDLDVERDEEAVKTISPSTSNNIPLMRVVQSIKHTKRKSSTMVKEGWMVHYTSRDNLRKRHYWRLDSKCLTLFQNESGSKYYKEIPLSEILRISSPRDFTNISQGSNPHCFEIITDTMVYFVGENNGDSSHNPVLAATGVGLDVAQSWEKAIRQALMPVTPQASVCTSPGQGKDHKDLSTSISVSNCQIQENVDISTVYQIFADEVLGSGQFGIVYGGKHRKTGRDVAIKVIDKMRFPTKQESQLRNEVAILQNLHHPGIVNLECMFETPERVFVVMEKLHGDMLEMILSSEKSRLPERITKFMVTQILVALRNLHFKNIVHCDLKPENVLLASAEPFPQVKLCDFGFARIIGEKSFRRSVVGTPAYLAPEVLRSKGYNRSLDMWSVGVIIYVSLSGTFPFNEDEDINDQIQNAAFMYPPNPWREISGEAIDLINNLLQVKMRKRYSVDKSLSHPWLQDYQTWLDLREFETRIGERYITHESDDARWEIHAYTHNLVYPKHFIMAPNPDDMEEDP
Particulars: at 0.1 µM.

Experiment [3] deals with T2, Serine/threonine-protein kinase D3 (Homo sapiens). As to conditions: at 1 µM.
Experiment [4] concerns the target T3, cGMP-dependent protein kinase 1 (Homo sapiens) (UniProt Q13976).
T3 sequence (whole entry): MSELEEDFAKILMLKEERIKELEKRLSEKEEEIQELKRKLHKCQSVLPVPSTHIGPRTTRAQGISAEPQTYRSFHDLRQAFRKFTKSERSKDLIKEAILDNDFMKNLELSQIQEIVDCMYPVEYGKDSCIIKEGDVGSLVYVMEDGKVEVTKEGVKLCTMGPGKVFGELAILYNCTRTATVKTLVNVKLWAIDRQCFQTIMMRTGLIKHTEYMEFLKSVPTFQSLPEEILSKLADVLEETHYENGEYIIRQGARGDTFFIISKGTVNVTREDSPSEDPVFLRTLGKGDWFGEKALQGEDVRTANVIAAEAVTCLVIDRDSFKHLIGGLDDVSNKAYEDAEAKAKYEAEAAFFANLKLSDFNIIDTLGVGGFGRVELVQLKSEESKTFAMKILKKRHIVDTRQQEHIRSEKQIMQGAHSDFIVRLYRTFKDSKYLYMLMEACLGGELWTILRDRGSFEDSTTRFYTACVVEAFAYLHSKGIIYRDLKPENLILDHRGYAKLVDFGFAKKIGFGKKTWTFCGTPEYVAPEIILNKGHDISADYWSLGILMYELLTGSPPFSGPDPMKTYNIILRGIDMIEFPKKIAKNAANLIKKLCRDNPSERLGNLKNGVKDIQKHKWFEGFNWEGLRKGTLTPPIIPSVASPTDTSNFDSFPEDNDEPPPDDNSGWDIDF
As to conditions: at 0.1 µM.

Experiment [5] concerns the target T3, cGMP-dependent protein kinase 1 (Homo sapiens). Particulars: at 1 µM.
Experiment [6] has as its target T4, cGMP-dependent protein kinase 2 (Homo sapiens) (UniProt Q13237).
T4 sequence (whole entry): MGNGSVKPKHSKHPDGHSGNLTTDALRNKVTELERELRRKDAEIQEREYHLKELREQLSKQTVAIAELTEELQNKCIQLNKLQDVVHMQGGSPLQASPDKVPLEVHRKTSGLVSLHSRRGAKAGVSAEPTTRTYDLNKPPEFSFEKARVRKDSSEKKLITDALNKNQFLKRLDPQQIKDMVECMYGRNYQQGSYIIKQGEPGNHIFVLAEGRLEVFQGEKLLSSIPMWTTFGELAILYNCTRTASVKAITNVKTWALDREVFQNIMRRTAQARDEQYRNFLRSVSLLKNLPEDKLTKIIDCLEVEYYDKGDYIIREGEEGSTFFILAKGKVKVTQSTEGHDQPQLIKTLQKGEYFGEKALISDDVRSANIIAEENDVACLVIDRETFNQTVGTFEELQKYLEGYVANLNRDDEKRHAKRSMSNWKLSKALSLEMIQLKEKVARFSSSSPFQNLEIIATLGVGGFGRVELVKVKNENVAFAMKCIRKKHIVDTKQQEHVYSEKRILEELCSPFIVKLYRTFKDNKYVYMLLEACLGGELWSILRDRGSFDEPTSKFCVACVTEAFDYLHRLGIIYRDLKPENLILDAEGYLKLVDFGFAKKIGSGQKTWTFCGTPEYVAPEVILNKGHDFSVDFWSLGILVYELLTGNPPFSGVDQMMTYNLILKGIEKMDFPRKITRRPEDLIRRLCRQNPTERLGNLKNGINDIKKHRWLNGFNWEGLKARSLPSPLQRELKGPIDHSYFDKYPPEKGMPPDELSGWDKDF
As to conditions: at 0.1 µM.

The target of experiment [7] is T4, cGMP-dependent protein kinase 2 (Homo sapiens). As to conditions: at 1 µM.
In experiment [8] the target is T5, cAMP-dependent protein kinase catalytic subunit PRKX (Homo sapiens) (UniProt P51817).
T5 sequence (whole entry): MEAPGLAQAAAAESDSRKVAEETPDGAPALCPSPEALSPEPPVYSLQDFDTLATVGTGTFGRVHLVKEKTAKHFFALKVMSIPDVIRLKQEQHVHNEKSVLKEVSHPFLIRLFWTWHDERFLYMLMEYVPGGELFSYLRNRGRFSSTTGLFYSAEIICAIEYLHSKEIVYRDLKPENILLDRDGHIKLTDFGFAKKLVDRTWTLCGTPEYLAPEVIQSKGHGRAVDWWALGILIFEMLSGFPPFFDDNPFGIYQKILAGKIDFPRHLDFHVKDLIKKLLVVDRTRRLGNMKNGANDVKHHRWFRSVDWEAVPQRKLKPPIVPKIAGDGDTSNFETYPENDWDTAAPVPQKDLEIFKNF
Particulars: at 0.1 µM.

The target in experiment [9] is T5, cAMP-dependent protein kinase catalytic subunit PRKX (Homo sapiens). As to conditions: at 1 µM.
The target in experiment [10] is Rho-associated protein kinase 1 (Homo sapiens) (UniProt Q13464). As to conditions: at 0.1 µM.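 Further: values are mean percent inhibition of ROCK1.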
Chain of Rho-associated protein kinase 1 (Homo sapiens) (Q13464 2-1354 limits assumed): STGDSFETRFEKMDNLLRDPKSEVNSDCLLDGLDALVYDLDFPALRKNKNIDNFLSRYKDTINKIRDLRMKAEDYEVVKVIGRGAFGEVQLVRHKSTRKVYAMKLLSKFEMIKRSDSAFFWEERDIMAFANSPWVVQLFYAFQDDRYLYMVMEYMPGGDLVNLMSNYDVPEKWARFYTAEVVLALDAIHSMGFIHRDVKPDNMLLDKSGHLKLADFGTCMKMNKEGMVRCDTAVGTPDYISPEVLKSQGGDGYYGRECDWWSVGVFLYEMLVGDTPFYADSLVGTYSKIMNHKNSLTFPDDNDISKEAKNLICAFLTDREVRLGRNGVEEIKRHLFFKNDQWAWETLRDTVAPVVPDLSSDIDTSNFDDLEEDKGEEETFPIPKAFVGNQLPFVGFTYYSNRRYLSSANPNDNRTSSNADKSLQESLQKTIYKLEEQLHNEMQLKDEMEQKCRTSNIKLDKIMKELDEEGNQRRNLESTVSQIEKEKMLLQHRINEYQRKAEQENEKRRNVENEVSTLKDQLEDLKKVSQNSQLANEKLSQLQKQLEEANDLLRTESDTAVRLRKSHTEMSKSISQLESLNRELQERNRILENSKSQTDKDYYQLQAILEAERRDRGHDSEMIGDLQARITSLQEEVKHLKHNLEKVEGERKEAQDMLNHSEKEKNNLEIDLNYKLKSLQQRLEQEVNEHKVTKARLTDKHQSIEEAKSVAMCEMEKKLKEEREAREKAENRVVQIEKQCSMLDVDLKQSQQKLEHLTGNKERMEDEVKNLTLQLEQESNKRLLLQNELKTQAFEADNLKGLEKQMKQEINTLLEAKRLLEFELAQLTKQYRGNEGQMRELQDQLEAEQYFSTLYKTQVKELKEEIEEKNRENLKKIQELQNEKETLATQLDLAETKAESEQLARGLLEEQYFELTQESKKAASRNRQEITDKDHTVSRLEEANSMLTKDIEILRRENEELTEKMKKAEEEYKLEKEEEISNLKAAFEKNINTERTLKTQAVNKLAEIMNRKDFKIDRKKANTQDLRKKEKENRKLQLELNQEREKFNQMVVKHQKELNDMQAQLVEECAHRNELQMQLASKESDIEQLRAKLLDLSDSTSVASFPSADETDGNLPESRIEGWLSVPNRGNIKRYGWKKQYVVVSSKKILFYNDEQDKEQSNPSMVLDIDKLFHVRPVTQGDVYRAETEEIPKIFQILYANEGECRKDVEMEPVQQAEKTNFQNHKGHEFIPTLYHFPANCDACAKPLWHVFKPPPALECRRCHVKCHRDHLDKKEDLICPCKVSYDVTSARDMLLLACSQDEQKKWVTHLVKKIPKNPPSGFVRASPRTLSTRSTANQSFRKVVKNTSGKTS

The inhibition is the change of the read-out against control, counted positive when it falls. As for `COc1ccc(-c2coc3ncnc(N)c23)cc1`, the inhibition turned out to be 6.47% in experiment [1]; 4.56% in experiment [2]; 7.56% in experiment [3]; 2.84% in experiment [4]; 3.68% in [5]; 2.51% in experiment [6]. For the same compound, the inhibition in experiment [7] is 3.93%; in experiment [8], 1.76%; in [9] it was 1.11%; in experiment [10], 3.01%.
As to `CCn1c(-c2nonc2N)nc2cncc(C(=O)N3CCNCC3)c21`, the inhibition in experiment [1] stood at 4.19%; in [2] it was 5.65%; in experiment [3] it was 4.94%; in experiment [4], 5.91%; in experiment [5], 9.25%; in experiment [6], 6.28%. Also, the inhibition in experiment [7] amounted to 7.34%; in experiment [8] it was 3.9%; in [9] it was 3.75%.
For `Nc1ncnc2occ(-c3ccc(NC(=O)Nc4cccc(C(F)(F)F)c4)cc3)c12`, the inhibition in [1] was 4.09%; in experiment [2], 5.37%; in experiment [3], 5.91%; in [4], 3.04%; in experiment [5] it was 1.94%; in experiment [6], 2.46%. Further, the inhibition is 3.85% in [7], 1.94% in experiment [8], 3.42% in experiment [9] and 4.04% in experiment [10].
As for `CCn1c(-c2nonc2N)nc2c(C#CC(C)(C)O)nc(OC[C@@H](N)c3ccccc3)cc21`, the inhibition is 8.54% in experiment [1]; -0.8% in experiment [2]; 8.35% in experiment [3]; 17.7% in experiment [4]; 63.5% in experiment [5]; 35.9% in experiment [6]. For the same compound, the inhibition in experiment [7] came to 73.3%; in experiment [8], 78.2%; in experiment [9], 79.3%; in experiment [10] it was 5.46%.
Take `CS(=O)(=O)Nc1ccc(N/C=C2\C(=O)Nc3ccccc32)cc1`: the inhibition in [1] is 2.63%; in [2], -1.78%; in experiment [3], -0.06%; in experiment [4] it was -1.67%; in experiment [5], -1.49%; in [6], -0.94%. Also, the inhibition in experiment [7] is 3.29%; in [8], -0.88%; in experiment [9], 0.66%; in experiment [10], -0.53%.
On to `N#Cc1c(NC(=O)c2cccc3ccccc23)sc2c1CCCC2`, for which the inhibition in experiment [1] is 2.96%; in [2], 4.61%; in experiment [3] it was 4.09%; in [4], 3.4%; in experiment [5] it was 3.28%; in experiment [6], 1.51%. Also, the inhibition in experiment [7] came to 3.5%; in experiment [8], 2.34%; in experiment [9], 1.92%; in experiment [10], 0.98%.
Regarding `COC(=O)Nc1nc2cc(Oc3ccc(NC(=O)Nc4cccc(C(=O)O)c4)cc3)ccc2[nH]1`, the inhibition was -1.55% in [1]; -2.32% in experiment [2]; -3.85% in experiment [3]; -0.28% in [4]; 2.77% in [5]; 1.1% in experiment [6]. Also, the inhibition was found to be 0.86% in experiment [7], 0.76% in experiment [8], 1.8% in experiment [9] and 0.24% in [10].
On to `COc1ccc(COc2ccc(Cc3cnc(N)nc3N)cc2OC)cc1`, for which the inhibition in experiment [1] came to 4.2%; in [2], 0.01%; in [3], 2.56%; in experiment [4] it was 4.15%; in experiment [5], 3.2%; in [6], 2.89%. For the same compound, the inhibition stood at 3.2% in [7], 2.09% in [8], 1.07% in experiment [9] and 2.35% in [10].
